Screening data as filed in PubChem.
Tau fluor counter – counter-screen for tau fibril formation inhibitors; AID 1463; tau K18 P301L Alexa594 fluorescence, heparin fibrillization; actives 0.93% (n = 280,000); Potency, µM (titrated, usually from 57.7 µM), for inactives: top-dose activity change, negative = decrease; also: nearly all actives have a fitted effect of over 55% in size
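Human tau K18 P301L (15 uM unlabeled, 0.24 uM Alexa 594-labeled) in 100 mM sodium acetate pH 7 with 20 uM heparin, 6 hr at 37 C. ThT 30 uM added, 1 hr ambient; Alexa 594 FP and total fluorescence read at 555/632 nm.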
ALDH1A1 block – inhibitors of human aldehyde dehydrogenase 1A1; Purified ALDH1A1, NADH fluorescence, propionaldehyde substrate; Potency, µM (series often up to 75.3 µM), inactives show top-dose activity, negative = inhibition, usual class: inhibitors; actives 7.3% (n = 220,000); AID 1030; active = well fitted inhibition curve with a large enough effect, not every such curve was filed as active; inconclusive = small, poorly fitted or top-dose-only effect, or another doubt; inactive = no such curve, though single readings can be large or run the other way;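 also: plate controls were no enzyme wells and a reference inhibitor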
Tau FP inhib – inhibitors of human tau fibril formation; P10636; K18 P301L tau heparin fibrillization, Alexa594 FP, 6 h; Potency, µM (series often up to 57.7 µM), for the others: at the highest dose activity, negative = inhibition, actives largely listed as inhibitors; actives 0.39% (n = 280,000); also: nearly all actives have a fitted effect of over 55% in size
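FP of Alexa 594-tau after heparin (20 uM) induction. Substrate: human K18 P301L, 15 uM unlabeled, 0.24 uM labeled. Buffer 100 mM sodium acetate pH 7. 6 hr, 37 C.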
HPGD inh – HPGD (human) dehydrogenase inhibition. Potency, µM, without a hit: at the top dose activity change, negative = inhibition, most hits filed as inhibitors. actives 4.3% (n = 150,000). AID 894. purified HPGD, NADH fluorescence kinetic, PGE2 substrate; active = well fitted inhibition curve with a large enough effect, not every such curve was filed as active; inconclusive = small, poorly fitted or top-dose-only effect, or another doubt; inactive = no such curve, though single readings can be large or run the other way
Target sequence (P15428 whole entry, looked up): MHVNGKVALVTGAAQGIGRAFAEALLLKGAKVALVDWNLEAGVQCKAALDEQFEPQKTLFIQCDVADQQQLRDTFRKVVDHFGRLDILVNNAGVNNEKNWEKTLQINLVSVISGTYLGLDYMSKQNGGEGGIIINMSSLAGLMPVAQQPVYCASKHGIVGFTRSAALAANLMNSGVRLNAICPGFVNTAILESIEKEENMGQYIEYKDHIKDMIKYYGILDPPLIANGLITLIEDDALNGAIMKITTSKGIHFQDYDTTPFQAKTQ
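20 nM HPGD preincubated 15 min at room temperature with compound in 50 mM Tris-HCl pH 8, 0.01% Tween 20. Started with 1 mM NAD+ and 30 uM prostaglandin E2; NADH fluorescence (360/450 nm) read 5 times over 30-s intervals, last minus first.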
Tau ThT inhib – inhibitors of human tau fibril formation, thioflavin T binding | P10636 | recombinant tau K18 P301L (four-repeat tau fragment), heparin-induced fibrillization, ThT fluorescence | Potency, µM (highest dose often 57.4 µM), for the others: at the highest dose activity, negative = inhibition, most hits filed as inhibitors | actives 2.1% (n = 270,000); also: nearly all actives have a fitted effect of over 55% in size
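In this qHTS, human K18 P301L tau is incubated with compound and heparin for 6 hr at 37 C, and Thioflavin T fluorescence then reports fibril load.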
NPSR antagonist – antagonists of human neuropeptide S receptor cAMP signaling; Q6W5P4; CHO-NPSR cells, cAMP TR-FRET, antagonist mode; Potency, µM (top dose mostly 38.3 µM), without a hit: top-dose activity change, negative = inhibition, usual class: inhibitors; actives 1% (n = 220,000); also: nearly all actives have a fitted effect of over 50% in size
Target sequence (Q6W5P4 whole entry, looked up): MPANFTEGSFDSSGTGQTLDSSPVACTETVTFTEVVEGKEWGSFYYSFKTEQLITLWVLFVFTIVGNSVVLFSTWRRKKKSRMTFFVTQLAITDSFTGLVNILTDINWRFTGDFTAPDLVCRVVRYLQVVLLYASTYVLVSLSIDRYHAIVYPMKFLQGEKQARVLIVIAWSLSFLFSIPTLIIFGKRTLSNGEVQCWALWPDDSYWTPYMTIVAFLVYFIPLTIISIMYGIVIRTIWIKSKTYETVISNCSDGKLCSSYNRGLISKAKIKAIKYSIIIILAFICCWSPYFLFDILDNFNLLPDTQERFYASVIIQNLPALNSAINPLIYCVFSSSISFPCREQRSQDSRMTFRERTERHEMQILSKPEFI
* marks the source's active call; other numbers are inactive results; [ ] = dose if it differs, or a comment. A selection: hits, their analogues and other compounds. The true share with any hit is near 9.5%. Unless noted, calls follow the shape of the dose curve; as a rule, active = well fitted curve in the direction sought with a large enough effect; inconclusive = small, poorly fitted or top-dose-only effect, or another doubt; inactive = no such curve, though single readings can be large; an effect the other way counts as inactive or inconclusive. Unless noted, % is scaled to controls: 0 for no effect and ±100 for the full control effect; potency is read from the fitted curve at half-maximal effect.

How did CCOc1ccc(NC2=C(OC)C(=O)c3ccccc3C2=O)cc1 do in these assays?
Tau fluor counter: inconclusive; ALDH1A1 block: 3.2µM*; Tau FP inhib: inconclusive; HPGD inh: 20µM*; Tau ThT inhib: 10µM*; NPSR antagonist: -30%

What do the screens show for `Cc1ccc(C(=O)c2ccc([N+](=O)[O-])cc2)cc1C`?
Tau fluor counter: -25%; ALDH1A1 block: inconclusive; Tau FP inhib: 14%; HPGD inh: -18%; Tau ThT inhib: inconclusive; NPSR antagonist: -17%[46.1 µM]

Results for N#CCCn1c(=O)c(CCc2ccccc2)nc2cnc(Oc3cccc(Cl)c3)nc21 ?
ALDH1A1 block: 10µM*; HPGD inh: 0%

What do the screens show for `O=C(NCc1ccccc1)c1ccc(Br)cc1Br`?
Tau fluor counter: -12%; ALDH1A1 block: 5%; Tau FP inhib: 3%; HPGD inh: 3.5µM*; Tau ThT inhib: -13%; NPSR antagonist: -40%

What do the screens show for `Fc1ccc2[nH]c3c(c2c1)CN(C(=S)NCc1ccccc1)CC3`?
Tau fluor counter: 16µM*[quencher]; ALDH1A1 block: inconclusive; Tau FP inhib: inconclusive; Tau ThT inhib: inconclusive; NPSR antagonist: 49%

Results for COc1cccc(CNc2nc3ccccc3c3nc(-c4cccc(C)c4)nn23)c1 ?
Tau fluor counter: inconclusive; Tau FP inhib: -18%; Tau ThT inhib: -1%

What do the screens show for `Cc1ccc(C)c(N2CCN(C(=O)c3cc(C)nc4c3c(C)nn4-c3cccc(F)c3)CC2)c1`?
Tau fluor counter: -15%; Tau FP inhib: -2%; Tau ThT inhib: -11%

How did CCOc1ccc(C(=O)Nc2ccc3nc(SCc4ccccc4)sc3c2)cc1 do in these assays?
Tau fluor counter: -1%; Tau FP inhib: -16%; Tau ThT inhib: -6%

What do the screens show for `Cc1ccnc(N/N=C/c2ccco2)n1`?
Tau fluor counter: -10%; ALDH1A1 block: 5%; Tau FP inhib: 1%; HPGD inh: -21%; Tau ThT inhib: -14%; NPSR antagonist: -8%[46.1 µM]

Results for O=C(Cn1cc([N+](=O)[O-])cn1)N1N=C(C(F)F)CC1(O)C(F)F (stereo not drawn) ?
Tau fluor counter: -7%; ALDH1A1 block: 6%; Tau FP inhib: -7%; HPGD inh: -3%; Tau ThT inhib: -5%; NPSR antagonist: 15%

How did Cc1nnc(N/N=C/c2ccc(O)c([N+](=O)[O-])c2)[nH]c1=O do in these assays?
Tau fluor counter: -2%; ALDH1A1 block: -8%; Tau FP inhib: 11%; HPGD inh: -10%; Tau ThT inhib: inconclusive; NPSR antagonist: -17%

How did Cc1ccc(C)c(NC(=S)NNC(=O)c2csc3c2CCC(C)C3)c1 (stereo not drawn) do in these assays?
Tau fluor counter: -20%; ALDH1A1 block: 10µM*; Tau FP inhib: -4%; HPGD inh: -10%; Tau ThT inhib: -17%; NPSR antagonist: -8%[46.1 µM]

What do the screens show for `O=C(CN1CCCc2ccccc21)Nc1ccc(F)cc1[N+](=O)[O-]`?
Tau fluor counter: -13%; ALDH1A1 block: 15%; Tau FP inhib: 2%; Tau ThT inhib: -2%; NPSR antagonist: -14%

Results for CCSc1nnc(NC(=O)COc2ccc3ccccc3c2)s1 ?
Tau fluor counter: -5%; ALDH1A1 block: -2%; Tau FP inhib: -1%; HPGD inh: -6%; Tau ThT inhib: inconclusive; NPSR antagonist: -7%[46.1 µM]

Results for O=C(CN1CCCCCC1)Nc1ccccc1 ?
Tau fluor counter: -12%; ALDH1A1 block: 7.9µM*; Tau FP inhib: -1%; Tau ThT inhib: -8%; NPSR antagonist: 10%

How did FC(F)Sc1nc2ccccc2[nH]1 do in these assays?
Tau fluor counter: -1%; Tau FP inhib: -2%; Tau ThT inhib: 2%; NPSR antagonist: 10%

How did COC(=O)CN1C(=O)C(O)(CC(=O)c2ccccc2)c2ccccc21 (stereo not drawn) do in these assays?
Tau fluor counter: -13%; ALDH1A1 block: 4.5µM*; Tau FP inhib: -7%; HPGD inh: -5%; Tau ThT inhib: -11%; NPSR antagonist: 9%[46.1 µM]

What do the screens show for `Cc1ccc(Nc2nc(N)c([N+](=O)[O-])c(NCc3ccccc3)n2)cc1`?
Tau fluor counter: inconclusive; Tau FP inhib: inconclusive; Tau ThT inhib: inconclusive; NPSR antagonist: -29%

Results for CC1=C(C(=O)Nc2ccc(Cl)cc2)C(c2ccc(C(F)(F)F)cc2)n2nnnc2N1 (stereo not drawn) ?
Tau fluor counter: inconclusive; Tau FP inhib: 22µM*; Tau ThT inhib: -6%

Results for BrC(=C\c1ccccc1)/C=N/Nc1nc2ccccc2[nH]1 ?
Tau fluor counter: inconclusive; ALDH1A1 block: inconclusive; Tau FP inhib: -9%; HPGD inh: -19%; Tau ThT inhib: 25µM*; NPSR antagonist: -30%

Results for O=[N+]([O-])c1cccc(/C=N\Nc2ccc3ccccc3n2)c1O ?
ALDH1A1 block: 1.6µM*; HPGD inh: -11%

How did O=C(c1cccc(-c2nnc(-c3ccccc3)o2)c1)N1CCCCC1 do in these assays?
Tau fluor counter: 2%; ALDH1A1 block: inconclusive; Tau FP inhib: -6%; HPGD inh: 7.9µM*; Tau ThT inhib: 8%; NPSR antagonist: -19%[46.1 µM]

What do the screens show for `Cc1cc(/C=C2/C(=O)NN(c3ccccc3)C2=O)c(C)n1-c1ccc(O)cc1`?
Tau fluor counter: -22%; ALDH1A1 block: inconclusive; Tau FP inhib: 11%; HPGD inh: -28%; Tau ThT inhib: 13µM*; NPSR antagonist: -17%

How did CC1(c2ccccc2)CC(C)(C)N2C(=O)/C(=C3\SC(=S)NC3=O)c3cccc1c32 (stereo not drawn) do in these assays?
Tau fluor counter: inconclusive; ALDH1A1 block: 0%; Tau FP inhib: inconclusive; HPGD inh: -26%; Tau ThT inhib: inconclusive; NPSR antagonist: 5µM*

How did COc1cccc(NC(=O)c2oc3ccccc3c2NC(=O)c2ccc(C(F)(F)F)cc2)c1 do in these assays?
Tau fluor counter: -23%; Tau FP inhib: inconclusive; Tau ThT inhib: 18%

What do the screens show for `Cc1cccc(Nc2nc(N)c([N+](=O)[O-])c(NCCO)n2)c1`?
Tau fluor counter: 4%; ALDH1A1 block: -6%; Tau FP inhib: 15%; Tau ThT inhib: inconclusive; NPSR antagonist: 8%

Results for Cc1nc2[nH]c(=O)[nH]c(=O)c2[nH]1 ?
Tau fluor counter: -4%; ALDH1A1 block: -9%; Tau FP inhib: 2%; HPGD inh: -10%; Tau ThT inhib: -7%

How did CC1Cc2ccccc2N1C(=O)CSc1nnnn1C1CCCC1 (stereo not drawn) do in these assays?
Tau fluor counter: -2%; ALDH1A1 block: 2.5µM*; Tau FP inhib: -10%; HPGD inh: -18%; Tau ThT inhib: 3%; NPSR antagonist: -17%[46.1 µM]

How did Cc1ccc2oc(=O)c3cc(C(=O)Nc4cc(-c5cccc(F)c5)no4)sc3c2c1 do in these assays?
Tau fluor counter: 0%; ALDH1A1 block: 17%; Tau FP inhib: 6%; HPGD inh: -21%; Tau ThT inhib: -6%; NPSR antagonist: -14%

How did CCC(=O)c1ccccc1OCCCN1C(=O)NC(C)(C)C1=O do in these assays?
Tau fluor counter: 4%; ALDH1A1 block: 10µM*; Tau FP inhib: 3%; HPGD inh: -11%; Tau ThT inhib: 1%; NPSR antagonist: -4%[46.1 µM]
